Source: PubChem BioAssay (The Scripps Research Institute Molecular Screening Center)
M1 PAM = potentiates human M1 receptor response to acetylcholine. P11229. 360,000 compounds, 0.088% hits. CHO-K1 hM1, Fluo-8 calcium fluorescence, ACh EC20; 0% = ACh EC20, 100% = maximal ACh. AID 588819. activation, % at 3 µM; in the data active means activation above about 19%, passing the limit was not always enough
Target sequence (P11229 whole entry, looked up): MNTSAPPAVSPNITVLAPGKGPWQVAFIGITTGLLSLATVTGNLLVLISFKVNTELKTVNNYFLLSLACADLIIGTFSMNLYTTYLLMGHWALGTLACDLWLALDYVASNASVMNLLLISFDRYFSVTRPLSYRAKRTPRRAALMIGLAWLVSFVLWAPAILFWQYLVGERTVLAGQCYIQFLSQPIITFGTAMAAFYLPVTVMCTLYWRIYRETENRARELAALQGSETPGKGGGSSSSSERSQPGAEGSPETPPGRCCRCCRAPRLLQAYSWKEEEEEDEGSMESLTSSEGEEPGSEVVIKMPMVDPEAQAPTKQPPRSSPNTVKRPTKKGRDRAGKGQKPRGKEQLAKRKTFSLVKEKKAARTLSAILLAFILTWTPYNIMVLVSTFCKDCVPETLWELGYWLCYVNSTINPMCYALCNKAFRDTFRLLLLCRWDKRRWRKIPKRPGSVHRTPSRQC
CHO-K1 Ca ag = counter-screen for M1 agonists: effect in parental CHO-K1 cells; Fluo-8 calcium fluorescence; scaled to maximal ATP response, vehicle zero; activation, % at 3 µM; 360,000 compounds, 0.48% hits; AID 602248; in the data active means activation above about 15%;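 further: untransfected CHO-K1 host cells lacking M1 receptor as counterscreen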
CHO-K1 Ca PAM = nonselective activator or artifact in parental CHO-K1 calcium assay; ATP EC20, Fluo-8 calcium fluorescence; 0% at ATP EC20, 100% at ATP max; activation, % at 3 µM; 360,000 compounds, 0.02% hits;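 active means activation above the run cutoff, the mean activation of all test compounds plus 3 SD, cut at about 40% in these data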;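 further: peak over basal fluorescence ratio in a 140 s read after ATP addition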
CHO-K1 Ca antag = M1 antagonist counterscreen hit in parental CHO-K1 cells; inhibition, % at 3 µM; 360,000 compounds, 0.6% hits; ATP-induced calcium, Fluo-8 fluorescence;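 active means inhibition above a per-plate cutoff, the plate's mean sample inhibition plus 3 SD, cut at about 24% in these data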;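 further: 0% = DMSO plus EC80 ATP and 100% = DMSO alone without ATP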
M1 ag = human M1 muscarinic receptor agonism; AID 588814; P11229; CHO-K1 hM1, Fluo-8 calcium fluorescence, agonist mode; 0% DMSO, 100% acetylcholine EC100; 360,000 compounds, 0.33% hits; activation, % at 3 µM;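 active means activation above the run's mean compound activation plus 3 SD, cut at about 16% in these data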;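 further: peak over basal fluorescence ratio within a 140 s kinetic read after compound addition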
CHRM1 antagonist = blocks human M1 muscarinic receptor | P11229 | CHO-K1 hM1, Fluo-8 calcium fluorescence, ACh EC80 antagonist | inhibition, % at 3 µM | 360,000 compounds, 1.3% hits | AID 588852;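 active means percent inhibition above its own plate's cutoff, namely the mean of that plate's compound wells plus 3 SD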;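 further: peak over basal fluorescence ratio during 140 s after agonist addition; 0% = ACh EC80 plus DMSO and 100% = DMSO alone without agonist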
* marks the source's active call; other numbers are inactive results. Most compounds without a hit are left out; they make up all but 2.4% or so of the library.

Screening Cc1ccc(OCC(=O)Nc2ccc(S(=O)(=O)N3CCOCC3)cc2)c([N+](=O)[O-])n1 returned M1 PAM 0, CHO-K1 Ca ag 1, CHO-K1 Ca PAM 13, CHO-K1 Ca antag -7, M1 ag -8 and CHRM1 antagonist -1.
O=C(CN1C(=O)C(=O)N(C2CCCC2)C1=O)Nc1ccc(F)cc1F was read as M1 PAM 4, CHO-K1 Ca ag 1, CHO-K1 Ca PAM 3, CHO-K1 Ca antag -10, M1 ag 4 and CHRM1 antagonist -1.
Screening COc1ccc(Br)cc1C1CC(=O)C(C)C(c2cc(Br)ccc2OC)N1 (stereo not given) returned M1 PAM 6, CHO-K1 Ca ag -1, CHO-K1 Ca PAM 6, CHO-K1 Ca antag 8, M1 ag -4 and CHRM1 antagonist -6.
CC(=C/c1ccccc1)/C=N/n1cnnc1 was read as M1 PAM 1, CHO-K1 Ca ag 2, CHO-K1 Ca PAM 15, CHO-K1 Ca antag 1, M1 ag 22* and CHRM1 antagonist 0.
`O=c1c2cc(F)ccc2[nH]c(=S)n1Cc1ccc(F)cc1` gave M1 PAM -4, CHO-K1 Ca ag 1, CHO-K1 Ca PAM 4, CHO-K1 Ca antag -3, M1 ag -4 and CHRM1 antagonist 4.
Screening O=C1c2ccccc2C(=O)N1CC#CCN1CCN(C(c2ccccc2)c2ccccc2)CC1 returned M1 PAM -9, CHO-K1 Ca ag -1, CHO-K1 Ca PAM 13, CHO-K1 Ca antag -13, M1 ag -6 and CHRM1 antagonist -2.
For O=C(N/N=C/c1cccs1)c1ccc2nc[nH]c2c1 the results were M1 PAM -11, CHO-K1 Ca ag 4, CHO-K1 Ca PAM -16, CHO-K1 Ca antag 14, M1 ag 0 and CHRM1 antagonist 35*.
On1ccccc1=S was read as M1 PAM 0, CHO-K1 Ca ag 3, CHO-K1 Ca PAM 18, CHO-K1 Ca antag 25*, M1 ag 1 and CHRM1 antagonist -1.
Screening CC(OC(=O)c1cccc(O)c1)C(=O)N(C)Cc1ccccc1 (stereo not given) returned M1 PAM 11, CHO-K1 Ca ag 1, CHO-K1 Ca PAM -6, CHO-K1 Ca antag -4, M1 ag -5 and CHRM1 antagonist -18.
For CC1CCCCN1CC(=O)Nc1ccccc1Sc1ccccc1 (stereo not given) the results were M1 PAM -25, CHO-K1 Ca ag 2, CHO-K1 Ca PAM 25, CHO-K1 Ca antag -14, M1 ag -8 and CHRM1 antagonist 27*.
For CCOC(=O)C1CCN(Cc2cccc(Oc3ccc(Cl)cc3)c2)CC1 the results were M1 PAM -25, CHO-K1 Ca ag 0, CHO-K1 Ca PAM 3, CHO-K1 Ca antag -9, M1 ag -11 and CHRM1 antagonist 28*.
Screening CCc1nnc(NC(=O)CCC(=O)N2CCCC2)s1 returned M1 PAM 2, CHO-K1 Ca ag 0, CHO-K1 Ca PAM 16, CHO-K1 Ca antag -2, M1 ag -3 and CHRM1 antagonist -3.
CCOc1ccc(-c2nc(CSCC(=O)N3CCN(c4cccc(OC)c4)CC3)c(C)o2)cc1 was read as M1 PAM -19, CHO-K1 Ca ag 6, CHO-K1 Ca PAM -4, CHO-K1 Ca antag 15, M1 ag -2 and CHRM1 antagonist 35*.
For CCC1CCCCN1CCCNC(=O)CSc1nc2nc(C)c(Cc3ccc(C)cc3)c(C)n2n1 (stereo not given) the results were M1 PAM -36, CHO-K1 Ca ag 1, CHO-K1 Ca PAM -22, CHO-K1 Ca antag -3, M1 ag -13 and CHRM1 antagonist 69*.
Cc1cc(C(O)c2ncc(-c3cccc4ccccc34)[nH]2)ccc1F (stereo not given) was read as M1 PAM -5, CHO-K1 Ca ag 0, CHO-K1 Ca PAM -10, CHO-K1 Ca antag 24*, M1 ag -5 and CHRM1 antagonist 2.
CC(=O)Nc1ccc(NC(=O)CSc2nnc3ccc(-c4cccnc4)nn23)cc1 was read as M1 PAM -8, CHO-K1 Ca ag 0, CHO-K1 Ca PAM -14, CHO-K1 Ca antag 4, M1 ag -1 and CHRM1 antagonist 20*.
COC(=O)[C@@H](Cc1c[nH]c2ccccc12)NC(=O)c1ccc2c(c1)OCO2 was read as M1 PAM 1, CHO-K1 Ca ag 23*, CHO-K1 Ca PAM -5, CHO-K1 Ca antag 16, M1 ag 2 and CHRM1 antagonist 2.
For OCCN1CCN(CC/C=C2/c3ccccc3Sc3ccc(Cl)cc32)CC1 the results were M1 PAM -19, CHO-K1 Ca ag 2, CHO-K1 Ca PAM 11, CHO-K1 Ca antag 0, M1 ag -6 and CHRM1 antagonist 10.
For CN(C)CC#CCOC(c1ccccc1)c1ccccc1 the results were M1 PAM -20, CHO-K1 Ca ag 0, CHO-K1 Ca PAM -6, CHO-K1 Ca antag -12, M1 ag 7 and CHRM1 antagonist 80*.
`CCc1c(C)c(C#N)c2[nH]c3ccccc3n2c1=S` gave M1 PAM -6, CHO-K1 Ca ag 8, CHO-K1 Ca PAM -9, CHO-K1 Ca antag 17, M1 ag 0 and CHRM1 antagonist 13.
OCC1(Cc2ccccc2)CCN(C2CCN(c3ccccc3F)CC2)CC1 was read as M1 PAM -21, CHO-K1 Ca ag 12, CHO-K1 Ca PAM 9, CHO-K1 Ca antag -2, M1 ag -3 and CHRM1 antagonist 35*.
`CSc1ccc(CN2CCC(C)(Oc3ccc4ccccc4c3)C2)cc1` (stereo not given) gave M1 PAM 1, CHO-K1 Ca ag 0, CHO-K1 Ca PAM -4, CHO-K1 Ca antag 0, M1 ag -6 and CHRM1 antagonist -8.
`CCC1CCCCN1S(=O)(=O)c1ccc(NC(=O)c2ccncc2)cc1` (stereo not given) gave M1 PAM -13, CHO-K1 Ca ag 16*, CHO-K1 Ca PAM -14, CHO-K1 Ca antag 12, M1 ag 4 and CHRM1 antagonist 34*.
`O=C(NCc1ccccc1)c1ccc(C2SCC(=O)N2Cc2ccccc2)cc1` (stereo not given) gave M1 PAM -23, CHO-K1 Ca ag 2, CHO-K1 Ca PAM 10, CHO-K1 Ca antag 7, M1 ag -5 and CHRM1 antagonist 59*.
`Cc1ccc(F)cc1CNC(=O)c1cc(COc2ccc3ncccc3c2)on1` gave M1 PAM -26, CHO-K1 Ca ag 14, CHO-K1 Ca PAM -1, CHO-K1 Ca antag 17, M1 ag 1 and CHRM1 antagonist 39*.
`Clc1ccc(-c2c[n+](Cc3ccc(Cl)cc3Cl)c3n2CCCCC3)cc1` gave M1 PAM -21, CHO-K1 Ca ag 1, CHO-K1 Ca PAM -12, CHO-K1 Ca antag 4, M1 ag -7 and CHRM1 antagonist 48*.
`C[C@@H]1CN([C@H](C)CO)C(=O)CCCn2nncc2CO[C@H]1CN(C)Cc1ccc(-c2ccccc2)cc1` gave M1 PAM -6, CHO-K1 Ca ag 0, CHO-K1 Ca PAM -11, CHO-K1 Ca antag 10, M1 ag -11 and CHRM1 antagonist -1.
